# Measurements from PubChem BioAssay (EPA / NIEHS).
# Several values for one entry are separate records, joined by “and”; a condition that tells them apart may be missing. Equal values may be shown once. Activity calls are given as the source filed them. Rule for the calls: active = hit-call score of the fitted dose curve at least 0.9, where 1 is the maximum; inactive = score below 0.9.
# How the values were obtained:
# [1] = APR_HepG2_P-H2AX_72hr: Apredica 72-hour HepG2 Assay for H2AX Phosphorylation (AID 2282916); settings: imaging, actives raise or lower the signal;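 note: phospho-histone H2A.x immunostain intensity per cell marking DNA damage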
# Procedure, shortened: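 Phospho-H2A.x imaging endpoint in HepG2 after 72 hr compound exposure (0.39–200 uM, duplicate wells). Activity derived by bidirectional curve fitting with DMSO as baseline.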
# [2] = APR_HepG2_MitoMembPot_72hr: Apredica 72-hour HepG2 Assay for Mitochondrial Membrane Potential (AID 2282917); settings: imaging, actives raise or lower the signal
# Procedure, shortened: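 HepG2 cells dosed 72 hr with compound at 0.39–200 uM in duplicate, 0.5% v/v DMSO final. Mitochondria stained with 250 nM MitoTracker Red CMXRos for 30 min before formaldehyde fixation, imaged by high-content fluorescence; bidirectional fit versus DMSO.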
# [3] = APR_HepG2_MitoticArrest_72hr: Apredica 72-hour HepG2 Assay for Mitotic Arrest (AID 2282918); settings: high-content imaging, actives raise or lower the signal
# Procedure, shortened: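 HepG2 cells were exposed for 72 hr to compound at 0.39–200 uM (10 concentrations, duplicate) in 0.5% v/v DMSO, fixed in 3.7% formaldehyde, immunostained for phospho-histone H3 with Hoechst 33342 and imaged by high-content fluorescence; bidirectional fits versus DMSO.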
# [4] = APR_HepG2_MicrotubuleCSK_72hr: Apredica 72-hour HepG2 Assay for Microtubule CSK Stabilty (AID 2282919); settings: HepG2 microtubule cytoskeleton, high-content imaging, actives raise or lower the signal
# Procedure, shortened: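 HepG2, 72 hr cmpd exposure, 0.39–200 uM (10 pts, duplicate), 0.5% DMSO. 3.7% formaldehyde fix, 0.5% Triton perm, anti-alpha-tubulin/Cy5 plus Hoechst. HCS fluorescence intensity; bidirectional fit vs DMSO baseline; taxol as positive control.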
# [5] = APR_HepG2_P-H2AX_24hr: Apredica 24-hour HepG2 Assay for H2AX Phosphorylation (AID 2282920); settings: high-content imaging, actives raise or lower the signal
# Procedure, shortened: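 HepG2 human liver cells were exposed for 24 hr to compounds at 0.39–200 uM in duplicate, with 0.5% v/v DMSO final. Fixed cells were immunostained for phospho-histone H2A.x plus Hoechst 33342, imaged by HCS fluorescence, and fitted bidirectionally against DMSO.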
# [6] = APR_HepG2_StressKinase_72hr: Apredica 72-hour HepG2 Assay for Stress Kinase (AID 2282921); settings: HepG2 stress kinase (phospho-c-Jun) imaging, actives raise or lower the signal
# Procedure, shortened: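 Stress kinase signal reflects nuclear phospho-c-Jun staining in fixed, permeabilized cells exposed 72 h to compound at 0.39–200 uM; DMSO-normalized, fitted for increases or decreases.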
# [7] = APR_HepG2_StressKinase_24hr: Apredica 24-hour HepG2 Assay for Stress Kinase (AID 2282922); settings: HepG2 stress kinase (phospho-c-Jun) imaging, actives raise or lower the signal
# Procedure, shortened: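 Read-out: phospho-c-Jun immunofluorescence (Cy3 secondary) quantified by high-content imaging at 20x, nuclei defined by Hoechst 33342. Human HepG2 liver cells dosed 24 hr, 0.39–200 uM, DMSO 0.5% v/v; gain or loss of signal fitted relative to DMSO.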
# [8] = APR_HepG2_MitoMass_72hr: Apredica 72-hour HepG2 Assay for Mitochondrial Mass (AID 2282924); settings: high-content imaging, actives raise or lower the signal;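 note: MitoTracker Red CMXRos stain intensity per cell imaged as mitochondrial mass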
# Procedure, shortened: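 Read-out: MitoTracker Red fluorescence intensity from automated imaging (20x, six fields per well) in human HepG2 liver cells. Dosing ran 72 hr, 0.39–200 uM, 0.5% DMSO; bidirectional curve fitting versus DMSO baseline.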
# [9] = APR_HepG2_NuclearSize_72hr: Apredica 72-hour HepG2 Assay for Nuclear Size (AID 2282925); settings: high-content imaging, actives raise or lower the signal
# Procedure, shortened: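 Read-out: nuclear diameter from Hoechst 33342 images (ArrayScan, 20x, six fields/well), via cell-cycle image analysis. HepG2 were dosed 0.39–200 uM for 72 hr in 0.5% DMSO. Bidirectional fit relative to DMSO.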
# [10] = ATG_CRE_CIS: Attagene CIS-FACTORIAL HepG2 Assay for human cAMP Responsive Element (CRE) binding protein 3 (AID 2282926); settings: HepG2 CRE cis-reporter, Attagene multiplexed mRNA; actives raise or lower the signal
# Procedure, shortened: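 Capillary electrophoresis of 6-FAM-labelled, HpaI-digested PCR products quantified reporter transcripts. These came from HepG2 transiently transfected with cis-element reporters and exposed to test chemicals for 24 hours, with DMSO defining baseline activity.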
# [11] = molecular target: CCAAT/enhancer-binding protein beta (Homo sapiens) (UniProt P17676); test: ATG_C_EBP_CIS: Attagene CIS-FACTORIAL HepG2 Assay for human CCAAT/Enhancer Binding Protein (C/EBP) beta (AID 2282927); settings: HepG2 Attagene cis-factorial transcription factor reporter; actives raise or lower the signal
# Chain of CCAAT/enhancer-binding protein beta (Homo sapiens) (P17676 whole entry, looked up): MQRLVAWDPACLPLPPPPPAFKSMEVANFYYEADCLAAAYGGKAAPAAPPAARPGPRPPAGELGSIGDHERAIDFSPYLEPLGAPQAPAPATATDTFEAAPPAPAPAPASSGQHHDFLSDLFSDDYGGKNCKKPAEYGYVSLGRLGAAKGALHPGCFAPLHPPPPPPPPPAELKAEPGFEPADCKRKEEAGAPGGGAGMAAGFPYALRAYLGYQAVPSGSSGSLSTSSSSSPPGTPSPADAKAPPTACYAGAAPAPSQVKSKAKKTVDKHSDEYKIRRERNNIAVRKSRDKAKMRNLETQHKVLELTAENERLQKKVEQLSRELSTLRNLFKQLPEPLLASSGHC
# Procedure, shortened: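 HepG2 transiently transfected with multiplexed reporter units under cis-regulatory promoters reporting endogenous C/EBPb activity. After 24 h exposure, reporter mRNA assayed by RT-PCR, fluorescent labelling, HpaI digestion and capillary electrophoresis; bidirectional fitting versus DMSO.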
# [12] = ATG_CMV_CIS: Attagene CIS-FACTORIAL HepG2 Assay for human CMV (Internal Marker) (AID 2282928); settings: HepG2 CMV promoter reporter, transcription factor profiling; actives raise or lower the signal;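 note: endpoint acts as a background internal control marker rather than a target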
# Procedure, shortened: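 Fluorescence intensity of RT-PCR-derived reporter fragments, resolved by capillary electrophoresis, gives the signal. HepG2 liver cells bearing transfected cis-element reporters were treated 24 h; activity in either direction was fit relative to DMSO-treated controls.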
# [13] = ATG_DR4_LXR_CIS: Attagene CIS-FACTORIAL HepG2 Assay for human Liver X Receptor (LXR), DR4 submotif (AID 2282929); settings: HepG2 Attagene DR4 cis-reporter, mRNA transcription; actives raise or lower the signal
# Procedure, shortened: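 HepG2 cells transiently transfected with cis-promoter-driven multiplexed reporter units (DR4 element) were dosed for 24 h. Reporter mRNA was quantified by RT-PCR, fluorescent primer extension, HpaI digestion and capillary electrophoresis; bidirectional fitting versus DMSO baseline.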
# [14] = molecular target: Aryl hydrocarbon receptor (Homo sapiens) (UniProt P35869); test: ATG_Ahr_CIS: Attagene CIS-FACTORIAL HepG2 Assay for human Aryl Hydrocarbon Receptor (Ahr) (AID 2282930); settings: HepG2 AhR cis-factorial reporter transcription; actives raise or lower the signal
# Chain of Aryl hydrocarbon receptor (Homo sapiens) (P35869 whole entry, looked up): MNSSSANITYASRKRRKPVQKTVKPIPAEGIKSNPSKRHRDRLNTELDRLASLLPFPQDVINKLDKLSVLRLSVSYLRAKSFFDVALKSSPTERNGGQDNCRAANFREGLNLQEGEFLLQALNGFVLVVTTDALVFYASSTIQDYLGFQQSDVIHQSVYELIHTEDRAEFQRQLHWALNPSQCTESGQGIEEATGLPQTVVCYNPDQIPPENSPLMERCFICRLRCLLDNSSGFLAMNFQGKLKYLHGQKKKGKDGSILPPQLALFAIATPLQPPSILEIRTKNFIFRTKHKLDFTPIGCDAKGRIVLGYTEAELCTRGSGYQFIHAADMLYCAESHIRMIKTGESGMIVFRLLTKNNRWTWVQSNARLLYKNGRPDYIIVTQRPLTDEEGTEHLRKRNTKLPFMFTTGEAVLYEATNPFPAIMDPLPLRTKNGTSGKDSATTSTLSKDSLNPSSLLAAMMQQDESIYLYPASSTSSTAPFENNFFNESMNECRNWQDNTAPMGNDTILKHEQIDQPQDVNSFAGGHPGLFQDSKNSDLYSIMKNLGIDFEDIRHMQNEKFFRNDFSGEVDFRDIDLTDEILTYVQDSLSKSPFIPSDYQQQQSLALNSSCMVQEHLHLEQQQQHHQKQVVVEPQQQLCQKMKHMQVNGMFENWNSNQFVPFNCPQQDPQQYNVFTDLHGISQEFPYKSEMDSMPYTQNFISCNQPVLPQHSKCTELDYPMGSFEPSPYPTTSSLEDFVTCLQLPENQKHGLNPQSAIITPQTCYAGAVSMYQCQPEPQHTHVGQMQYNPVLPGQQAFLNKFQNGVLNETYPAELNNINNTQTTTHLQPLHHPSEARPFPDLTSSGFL
# Procedure, shortened: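 HepG2 cells transiently transfected with cis-element-driven multiplexed reporter units; endogenous AhR activity read as reporter mRNA 24 h after dosing, via RT-PCR, 6-FAM labelling, HpaI digestion and capillary electrophoresis. Bidirectional fit relative to DMSO.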
# [15] = ATG_AP_1_CIS: Attagene CIS-FACTORIAL HepG2 Assay for human Activator Protein 1 (AP-1) (AID 2282931); settings: HepG2 Attagene cis-factorial AP-1 reporter mRNA; actives raise or lower the signal
# Procedure, shortened: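 HepG2 cells transiently transfected with cis-element-driven multiplex reporter units; 24 h compound exposure. Reporter mRNA quantified by RT-PCR, FAM-labelled fragments resolved by capillary electrophoresis; bidirectional fit versus DMSO baseline.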
# [16] = ATG_AP_2_CIS: Attagene CIS-FACTORIAL HepG2 Assay for human Activator Protein 2 (AP-2) (AID 2282932); settings: HepG2 AP-2 cis-reporter, Attagene transcription factor profiling; actives raise or lower the signal
# Procedure, shortened: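 Read-out: fluorescent reporter mRNA via RT-PCR and capillary electrophoresis, 24 h post-dose in transiently transfected HepG2. Endogenous factors drive cis-promoter reporters; gain or loss of signal fitted bidirectionally against DMSO.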
# [17] = ATG_BRE_CIS: Attagene CIS-FACTORIAL HepG2 Assay for human Bone Morphogenetic Protein (BMP) Response Element (BRE) (AID 2282933); settings: HepG2 BMP response element reporter, Attagene transcription factor profiling; actives raise or lower the signal
# Procedure, shortened: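 Multiplexed cis-reporter assay, HepG2, 24 h exposure. mRNA from reporter units quantified via RT-PCR/CE; DMSO baseline; bidirectional curve fit.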
# [18] = molecular target: Retinoic acid receptor alpha (Homo sapiens) (UniProt P10276); test: ATG_DR5_RAR_CIS: Attagene CIS-FACTORIAL HepG2 Assay for human Retinoic Acid Receptor Alpha (RARE), DR5 submotif (AID 2282934); settings: HepG2 Attagene cis-factorial RARE DR5 reporter, mRNA; actives raise or lower the signal
# Chain of Retinoic acid receptor alpha (Homo sapiens) (P10276 whole entry, looked up): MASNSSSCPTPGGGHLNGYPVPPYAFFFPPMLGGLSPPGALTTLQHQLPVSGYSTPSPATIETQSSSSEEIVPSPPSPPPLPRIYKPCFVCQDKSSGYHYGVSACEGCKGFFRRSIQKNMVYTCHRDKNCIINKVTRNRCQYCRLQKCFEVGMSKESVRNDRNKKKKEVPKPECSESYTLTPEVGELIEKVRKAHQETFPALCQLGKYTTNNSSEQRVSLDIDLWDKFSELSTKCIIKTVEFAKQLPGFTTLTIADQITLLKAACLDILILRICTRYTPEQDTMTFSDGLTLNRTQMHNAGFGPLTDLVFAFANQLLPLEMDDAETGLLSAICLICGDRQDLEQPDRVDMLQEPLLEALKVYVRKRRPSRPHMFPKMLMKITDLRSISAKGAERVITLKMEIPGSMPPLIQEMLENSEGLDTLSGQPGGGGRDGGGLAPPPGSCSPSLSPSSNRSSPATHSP
# Procedure, shortened: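 HepG2 cells transiently transfected with multiplexed reporter units; DR5 cis-element drives reporter through endogenous transcription factors. After 24 h dosing, reporter mRNA quantified by RT-PCR, fluorescent labeling, HpaI digestion and capillary electrophoresis; bidirectional fitting versus DMSO.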
# [19] = molecular target: Transcription factor E2F1 (Homo sapiens) (UniProt Q01094); test: ATG_E2F_CIS: Attagene CIS-FACTORIAL HepG2 Assay for human E2F Transcription Factor 1 (AID 2282935); settings: HepG2 Attagene cis-reporter, E2F reporter RNA transcripts; actives raise or lower the signal
# Chain of Transcription factor E2F1 (Homo sapiens) (Q01094 whole entry, looked up): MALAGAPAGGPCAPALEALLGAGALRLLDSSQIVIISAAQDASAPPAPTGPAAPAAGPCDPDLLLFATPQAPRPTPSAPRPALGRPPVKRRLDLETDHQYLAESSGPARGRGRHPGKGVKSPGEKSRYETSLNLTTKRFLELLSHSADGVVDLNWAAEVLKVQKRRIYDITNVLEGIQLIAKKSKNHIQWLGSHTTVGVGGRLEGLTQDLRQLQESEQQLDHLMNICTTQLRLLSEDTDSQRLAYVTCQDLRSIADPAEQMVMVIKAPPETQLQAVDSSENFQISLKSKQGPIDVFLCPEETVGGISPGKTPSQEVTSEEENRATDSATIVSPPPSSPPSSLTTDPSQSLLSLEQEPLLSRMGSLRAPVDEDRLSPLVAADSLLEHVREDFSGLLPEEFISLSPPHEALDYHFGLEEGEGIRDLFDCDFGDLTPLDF
# Procedure, shortened: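 Transient MRTU transfection of HepG2; 24 h compound exposure; RNA → oligo(dT) RT → PCR → FAM label → HpaI cut → CE fluorescence. Gain/loss of signal fit against DMSO.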
# [20] = APR_HepG2_p53Act_72hr: Apredica 72-hour HepG2 Assay for p53 Activation (AID 2282923); settings: high-content imaging, actives raise or lower the signal;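 note: average cellular p53 protein immunofluorescence intensity in HepG2 cells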
# Procedure, shortened: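 Fixed-cell p53 staining (sheep primary, Cy5 secondary) measured by fluorescence imaging following 72 hr treatment at 0.39–200 uM in 0.5% DMSO; DMSO served as negative control and baseline.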
compound,measurement,setting,value
O=c1[nH]sc2ccccc12,AC50,[1],46.1 µM (active)
same,AC50,[2],107 µM (active)
same,AC50,[3],9.46 µM (active)
same,outcome,[4],inactive
same,AC50,[5],5.7 µM (active)
same,AC50,[6],50.4 µM (active)
same,outcome,[7],inactive
same,AC50,[8],13.6 µM (active)
same,outcome,[9],inactive
same,AC50,[10],45.4 µM (active)
same,outcome,[11],inactive
same,outcome,[12],inactive
same,outcome,[13],inactive
same,outcome,[14],inactive
same,outcome,[15],inactive
same,outcome,[16],inactive
same,outcome,[17],inactive
same,outcome,[18],inactive
same,outcome,[19],inactive
CCCCCCCCCCCC[N+](C)(C)C,AC50,[1],75.4 µM (active)
same,outcome,[2],inactive
same,AC50,[3],13.2 µM (active)
same,outcome,[4],inactive
same,AC50,[5],50.4 µM (active)
same,AC50,[6],100 µM (active)
same,outcome,[7],inactive
same,AC50,[20],20.5 µM (active)
same,outcome,[8],inactive
same,outcome,[9],inactive
same,outcome,[10],inactive
same,outcome,[11],inactive
same,outcome,[12],inactive
same,AC50,[13],22.4 µM (active) and 33.4 µM (active)
same,outcome,[14],inactive
same,AC50,[15],33.4 µM (active) and 12.7 µM (active)
same,outcome,[16],inactive
same,AC50,[17],33.4 µM (active) and 27.1 µM (active)
same,outcome,[18],inactive
same,outcome,[19],inactive
O=CCCCC=O,outcome,[1],inactive
same,outcome,[3],inactive
same,outcome,[4],inactive
same,outcome,[5],inactive
same,outcome,[6],inactive
same,outcome,[7],inactive
same,outcome,[8],inactive
same,outcome,[9],inactive
same,outcome,[10],inactive
same,outcome,[11],inactive
same,outcome,[12],inactive
same,outcome,[15],inactive
same,outcome,[16],inactive
same,outcome,[17],inactive
same,outcome,[19],inactive
